Experimental data from PubChem BioAssay (NCI).
“And” between values parts separate entries of the source, which are not always exact repeats. Identical values can stand only once. This is part of a sample that, as a whole, favours compounds with a hit. Of some 79,000 tested, about 15% had one in any assay. A structure can be active in one record and inactive in another. The source made the active and inactive calls. No stated cut-off is given here; in the data, active means growth inhibition above about 70%; inactive means the rest.

Assays:
[1] = NCI Yeast Anticancer Drug Screen. Data for the rad50 strain (AID 155);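 further: 0% = growth of vehicle-only cultures of the same strain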; conditions: S. cerevisiae rad50 strain growth inhibition, stronger effect = higher value
How it was run: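 Relative growth inhibition (compound vs vehicle) was measured in yeast with a defined repair-gene alteration.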

[2] = NCI Yeast Anticancer Drug Screen. Data for the mec2-1 strain (AID 157); conditions: S. cerevisiae mec2-1 strain, stronger effect = higher value
How it was run: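 Strain: mec2-1 (DNA repair/cell cycle alteration). Compound exposure, then growth measured; inhibition expressed relative to vehicle.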

[3] = NCI Yeast Anticancer Drug Screen. Data for the sgs1 mgt1 strain (AID 161);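 further: 0% = growth of cultures given vehicle only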; conditions: S. cerevisiae sgs1 mgt1 strain, stronger effect = higher value
How it was run: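 Test agents were incubated with a DNA-repair-mutant yeast strain. Growth was then read and compared against vehicle-treated controls.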

[4] = NCI Yeast Anticancer Drug Screen. Data for the cln2 rad14 strain (AID 165);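 further: 0% = growth equal to vehicle treated cultures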; conditions: S. cerevisiae cln2 rad14 strain, stronger effect = higher value
How it was run: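 Compounds are applied to the cln2 rad14 yeast strain, and growth is then compared with that of vehicle-treated cultures to give inhibition.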

[5] = NCI Yeast Anticancer Drug Screen. Data for the bub3 strain (AID 167); conditions: S. cerevisiae bub3 mutant strain, stronger effect = higher value
How it was run: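 Screening used yeast with an engineered genetic alteration affecting cell cycle control. Compound-exposed cultures were compared with vehicle cultures, and reduced growth was taken as inhibition.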

[6] = NCI Yeast Anticancer Drug Screen. Data for the mlh1 rad18 strain (AID 175); conditions: S. cerevisiae mlh1 rad18 strain growth inhibition, stronger effect = higher value
How it was run: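 Read-out is yeast growth inhibition, calculated against vehicle-only controls. The compound was applied to a strain engineered with DNA damage repair alterations.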

[7] = at 5.0 µM (retest, dose inferred, filed as 0.5)
[8] = at 50.0 µM (retest, dose inferred, filed as 5.0)

Compound	growth inhibition [1, 7]	growth inhibition [1, 8]	growth inhibition ([1]; at 50.0 µM)	growth inhibition [2, 7]	growth inhibition [2, 8]	growth inhibition ([2]; at 50.0 µM)	growth inhibition [3, 7]	growth inhibition [3, 8]	growth inhibition ([3]; at 50.0 µM)	growth inhibition [4, 7]	growth inhibition [4, 8]	growth inhibition ([4]; at 50.0 µM)	growth inhibition [5, 7]	growth inhibition [5, 8]	growth inhibition ([5]; at 50.0 µM)	growth inhibition [6, 7]	growth inhibition [6, 8]	growth inhibition ([6]; at 50.0 µM)
CC(=O)OC1CCC2(C)C3=C(CCC2C1(C)C)C1(C)CCC(C(C)CCC2NC2(C)C)C1(C)CC3 (stereo not drawn)	-22% (inactive)	86% (active)	22.6% (inactive)	3% (inactive)	66% (inactive)	2.5% (inactive)	23% (inactive)	98% (active)	95.8% (active)	2% (inactive)	23% (inactive)	-29.1% (inactive)	-1% (inactive)	79% (active)	10.8% (inactive)	6% (inactive)	84% (active)	11.2% (inactive)
Cc1ccc(C(=O)OC(C(=O)O)C(OC(=O)c2ccc(C)cc2)C(=O)O)cc1 (stereo not drawn) (tested in a mixture with another compound)	15% (inactive)	79% (active)	6.35% (inactive) and 92.2% (active)	-7% (inactive)	61% (inactive)	9% (inactive) and 93.7% (active)	28% (inactive)	70% (active)	21.2% (inactive) and 93.8% (active)	34% (inactive)	77% (active)	-1.75% (inactive) and 91.3% (active)	-10% (inactive)	88% (active)	23.3% (inactive) and 93% (active)	19% (inactive)	86% (active)	12.3% (inactive) and 92.5% (active)
Cc1cccc(C)c1NC(=O)/C(CC(=O)CC(c1ccccc1)c1c(O)c2ccccc2oc1=O)=N/O (stereo not drawn)	26% (inactive)	60% (inactive)	1.1% (inactive)	20% (inactive)	34% (inactive)	-5.8% (inactive)	13% (inactive)	55% (inactive)	-1.5% (inactive)	28% (inactive)	45% (inactive)	-10.4% (inactive)	35% (inactive)	50% (inactive)	4.85% (inactive)	25% (inactive)	43% (inactive)	2.1% (inactive)
CCN(CCCl)c1ccc(/C=C/C2=[N+](C)c3ccccc3C2(C)C)c(C)c1	-5% (inactive)	98% (active)	62% (inactive)	-1% (inactive)	99% (active)	98.2% (active)	-8% (inactive)	98% (active)	96.8% (active)	-4% (inactive)	97% (active)	71.5% (active)	-6% (inactive)	99% (active)	99.2% (active)	-1% (inactive)	98% (active)	60.8% (inactive)
O=C(Nc1ccccc1)OC(C[N+](=O)[O-])C(Cl)(Cl)Cl (stereo not drawn)	12% (inactive)	99% (active)	99.3% (active)	10% (inactive)	100% (active)	95.8% (active)	5% (inactive)	99% (active)	99.1% (active)	10% (inactive)	91% (active)	42.6% (inactive)	2% (inactive)	100% (active)	99.2% (active)	11% (inactive)	99% (active)	99.2% (active)
[I][Hg][CH2]C1COCC([CH2][Hg][I])O1 (stereo not drawn)	0% (inactive)	5% (inactive)	98.7% (active)	4% (inactive)	6% (inactive)	99.5% (active)	0% (inactive)	9% (inactive)	99.2% (active)	-1% (inactive)	7% (inactive)	98.2% (active)	5% (inactive)	-8% (inactive)	99.5% (active)	0% (inactive)	7% (inactive)	99.2% (active)
CC(=O)OC1C(=O)OCC23CCC4(C)OC4C2OC2CC(OC(=O)/C=C/C=C/C(=O)OCCC1C)C3(C)C21CO1 (stereo not drawn)	99% (active)	99% (active)	92.6% (active)	100% (active)	100% (active)	93.8% (active)	99% (active)	99% (active)	93.8% (active)	98% (active)	98% (active)	92.5% (active)	99% (active)	98% (active)	92.6% (active)	100% (active)	99% (active)	92.3% (active)
CC1CCC2(OC1)OC1CC3C4CC=C5CC(OC6OC(CO)C(OC7OC(C)C(OC8OC(C)C(O)C(O)C8O)C(O)C7O)C(O)C6OC6OC(C)C(O)C(O)C6O)CCC5(C)C4CCC3(C)C1C2C (stereo not drawn)	100% (active)	94% (active)	87.3% (active)	99% (active)	96% (active)	81.5% (active)	99% (active)	95% (active)	84% (active)	99% (active)	95% (active)	86.7% (active)	99% (active)	95% (active)	89.2% (active)	98% (active)	91% (active)	86.5% (active)
CCCCCCCCCCCC1CCCC(C)N1 (stereo not drawn)	8% (inactive) and 28% (inactive)	98% (active) and 92% (active)	91.1% (active) and 91.6% (active)	19% (inactive) and 26% (inactive)	98% (active) and 88% (active)	93.3% (active)	17% (inactive) and 32% (inactive)	98% (active) and 90% (active)	93.3% (active) and 92.5% (active)	10% (inactive) and 49% (inactive)	94% (active) and 95% (active)	90.5% (active) and 91% (active)	24% (inactive) and 32% (inactive)	97% (active) and 85% (active)	91.8% (active) and 91.5% (active)	13% (inactive) and 36% (inactive)	98% (active) and 86% (active)	92.1% (active) and 91.3% (active)
CCc1ccc2c(c1)N(CCCN(CCCl)CCCl)c1ccccc1S2	-4% (inactive)	85% (active)	98.5% (active)	44% (inactive)	59% (inactive)	99.2% (active)	-4% (inactive)	89% (active)	98.6% (active)	-1% (inactive)	53% (inactive)	96.8% (active)	-1% (inactive)	94% (active)	98.5% (active)	-2% (inactive)	94% (active)	98.6% (active)
CC(C)C1(NC(=O)C2C=C3c4cccc5[nH]cc(c45)CC3N(C)C2)OC2(O)C3CCCN3C(=O)C(Cc3ccccc3)N2C1=O (stereo not drawn)	0% (inactive)	94% (active)	96.2% (active)	-47% (inactive)	92% (active)	97.1% (active)	-2% (inactive)	89% (active)	98.2% (active)	-8% (inactive)	95% (active)	94.5% (active)	-4% (inactive)	95% (active)	96.8% (active)	-2% (inactive)	97% (active)	97% (active)
